The record followed here is ChEMBL document CHEMBL3988442, “University of Dundee, Small-Polar-MMV Screening Library” (2021).

Holding throughout (design): scale not given: direction of the effect not stated beside the values
The target in assay [1] is Protein translocase subunit SecA (Escherichia coli (strain K12)) (UniProt P10408). As to the kind of experiment: Assay to Identify E. coli SecA ATPase Inhibitors. It counts as functional. As to conditions: 30 µM.
The target of assay [2] is T1, Ubiquitin-activating enzyme e1, putative (Leishmania donovani (strain BPK282A1)) (UniProt E9BSI1).
T1 sequence (whole entry): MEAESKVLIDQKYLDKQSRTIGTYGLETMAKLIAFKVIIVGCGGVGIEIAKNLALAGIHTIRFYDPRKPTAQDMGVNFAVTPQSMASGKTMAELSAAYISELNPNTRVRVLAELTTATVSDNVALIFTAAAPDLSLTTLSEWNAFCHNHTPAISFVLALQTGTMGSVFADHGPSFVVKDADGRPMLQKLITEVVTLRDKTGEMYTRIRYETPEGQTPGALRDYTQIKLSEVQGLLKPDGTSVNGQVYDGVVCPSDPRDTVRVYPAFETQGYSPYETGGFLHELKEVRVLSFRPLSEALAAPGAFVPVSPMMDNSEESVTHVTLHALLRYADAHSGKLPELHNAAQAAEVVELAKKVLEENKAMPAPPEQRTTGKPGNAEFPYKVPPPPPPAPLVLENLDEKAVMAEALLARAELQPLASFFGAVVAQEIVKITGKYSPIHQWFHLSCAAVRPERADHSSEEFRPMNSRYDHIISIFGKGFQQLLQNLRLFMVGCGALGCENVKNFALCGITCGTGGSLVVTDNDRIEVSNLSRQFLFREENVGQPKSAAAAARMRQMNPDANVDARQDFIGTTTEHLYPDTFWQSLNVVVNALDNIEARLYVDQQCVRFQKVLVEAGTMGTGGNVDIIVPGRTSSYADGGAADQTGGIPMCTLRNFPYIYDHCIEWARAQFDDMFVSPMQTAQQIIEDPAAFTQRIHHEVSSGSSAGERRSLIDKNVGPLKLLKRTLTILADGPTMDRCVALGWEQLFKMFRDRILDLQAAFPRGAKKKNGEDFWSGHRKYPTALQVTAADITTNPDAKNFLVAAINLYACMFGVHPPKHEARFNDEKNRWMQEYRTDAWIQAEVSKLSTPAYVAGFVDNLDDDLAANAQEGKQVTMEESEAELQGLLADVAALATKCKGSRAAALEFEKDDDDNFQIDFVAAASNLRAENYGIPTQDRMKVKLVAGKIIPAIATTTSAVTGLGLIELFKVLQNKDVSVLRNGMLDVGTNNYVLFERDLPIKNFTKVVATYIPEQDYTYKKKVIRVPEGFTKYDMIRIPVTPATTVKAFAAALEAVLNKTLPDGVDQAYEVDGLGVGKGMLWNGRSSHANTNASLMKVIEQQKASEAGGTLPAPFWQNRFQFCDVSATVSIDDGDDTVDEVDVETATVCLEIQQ
As to the kind of experiment: Leishmania donovani Ubiquitin Activating Enzyme (LdE1). In kind it is functional. To be noted: 30 µM.

Assay [3] addresses Sialic acid-binding Ig-like lectin 9 (Homo sapiens) (UniProt Q9Y336). As to the kind of experiment: Hs-Siglec9 ALPHAscreen SOP 20170721. To be noted: 10 µM. On the technique in general: Alpha assays give light when donor and acceptor beads are brought close together.
The subject of another assay is Trypanosoma cruzi. As to the kind of experiment: Trypanosoma cruzi phosphomannomutase and mannose-1-phosphate guanylyltransferase assay. In kind it is functional. As to conditions: 10 µM.
For assay [4], the target named is T2, Arginase-2, mitochondrial (Homo sapiens) (UniProt P78540).
T2 sequence (whole entry): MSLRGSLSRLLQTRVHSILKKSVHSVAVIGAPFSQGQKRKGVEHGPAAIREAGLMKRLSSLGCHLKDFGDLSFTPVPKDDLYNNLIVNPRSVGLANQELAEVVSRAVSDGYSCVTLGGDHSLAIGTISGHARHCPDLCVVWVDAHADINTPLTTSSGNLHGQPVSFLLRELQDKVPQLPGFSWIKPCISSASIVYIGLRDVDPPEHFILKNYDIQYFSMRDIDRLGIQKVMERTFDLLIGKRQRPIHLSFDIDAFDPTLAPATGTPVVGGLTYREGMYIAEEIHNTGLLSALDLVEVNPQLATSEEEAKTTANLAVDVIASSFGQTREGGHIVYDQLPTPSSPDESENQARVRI
As to the kind of experiment: in vitro enzyme assay to detect the production of urea directly proportional to the activity of Arginase II. Further: in the data most compounds retested in dose-response had high values. In kind it is functional. As to conditions: 33.3 µM.

Assay [5] deals with T3, Proteasome subunit beta (Trypanosoma cruzi) (UniProt O96673).
T3 sequence (whole entry): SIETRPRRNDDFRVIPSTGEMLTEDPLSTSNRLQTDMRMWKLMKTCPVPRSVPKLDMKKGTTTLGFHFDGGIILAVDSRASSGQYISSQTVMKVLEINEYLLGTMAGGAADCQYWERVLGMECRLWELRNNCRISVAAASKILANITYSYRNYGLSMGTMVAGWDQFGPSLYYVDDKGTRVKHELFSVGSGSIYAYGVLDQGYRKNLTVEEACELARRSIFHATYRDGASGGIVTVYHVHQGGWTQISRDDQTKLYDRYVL
As to the kind of experiment: Trypanosoma cruzi proteasome chymotrypsin-like activity (TcProtChymo) assay. Further: in the data most compounds retested in dose-response had high values. In kind it is functional. To be noted: 9.37 µM.

The species named for another assay is Homo sapiens. As to the kind of experiment: To identify inhibition of the IFN signalling (Jak-Stat) pathway via expression of an eGFP reporter gene under the control of an IFN-stimulated response element (ISRE) containing MxA promoter. It counts as functional. To be noted: 30 µM. Background: Reporter assays use an easily measured gene product as a stand-in for the process of interest.

Assay [6] addresses T4, Tyrosyl-tRNA synthetase, putative (Trypanosoma cruzi (strain CL Brener)) (UniProt Q4DSP6).
T4 sequence (whole entry): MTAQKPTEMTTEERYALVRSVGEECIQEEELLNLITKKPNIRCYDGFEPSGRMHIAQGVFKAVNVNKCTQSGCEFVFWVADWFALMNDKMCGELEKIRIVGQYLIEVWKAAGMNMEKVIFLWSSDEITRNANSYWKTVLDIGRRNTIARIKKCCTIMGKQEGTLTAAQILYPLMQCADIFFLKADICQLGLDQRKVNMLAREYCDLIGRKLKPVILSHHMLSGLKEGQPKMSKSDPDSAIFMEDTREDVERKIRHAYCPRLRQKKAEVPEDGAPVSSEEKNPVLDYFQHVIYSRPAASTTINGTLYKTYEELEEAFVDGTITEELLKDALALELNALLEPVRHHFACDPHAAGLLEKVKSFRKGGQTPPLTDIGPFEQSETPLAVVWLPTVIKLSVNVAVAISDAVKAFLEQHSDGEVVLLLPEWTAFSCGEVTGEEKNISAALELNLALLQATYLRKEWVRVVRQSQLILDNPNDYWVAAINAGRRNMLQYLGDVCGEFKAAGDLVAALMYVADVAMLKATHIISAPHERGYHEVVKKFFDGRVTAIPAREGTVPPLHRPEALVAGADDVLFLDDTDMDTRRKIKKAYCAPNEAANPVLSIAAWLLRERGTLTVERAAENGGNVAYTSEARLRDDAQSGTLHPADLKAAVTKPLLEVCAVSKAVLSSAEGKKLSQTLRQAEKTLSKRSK
As to the kind of experiment: Trypanosoma cruzi tyrosyl tRNA synthetase (TcYRS) _High Tyrosine SOP. Further: in the data most compounds retested in dose-response had high values. It counts as functional. To be noted: 30 µM.

In assay [7] the target is T4, Tyrosyl-tRNA synthetase, putative (Trypanosoma cruzi (strain CL Brener)). As to the kind of experiment: Trypanosoma cruzi tyrosyl tRNA synthetase (TcYRS) SOP. It counts as functional. As to conditions: 30 µM.
Assay [8] has as its target Chromo domain-containing protein 1 (Saccharomyces cerevisiae (strain ATCC 204508 / S288c) (Baker's yeast)) (UniProt P32657). As to the kind of experiment: ScCHD-1 Enzyme Inhibition Assay. Further: in the data most compounds retested in dose-response had high values. In kind it is functional. As to conditions: 30 µM.

For some assays here: Results with a measured potency or affinity are listed apart.

Chain of Protein translocase subunit SecA (Escherichia coli (strain K12)) (P10408 whole entry): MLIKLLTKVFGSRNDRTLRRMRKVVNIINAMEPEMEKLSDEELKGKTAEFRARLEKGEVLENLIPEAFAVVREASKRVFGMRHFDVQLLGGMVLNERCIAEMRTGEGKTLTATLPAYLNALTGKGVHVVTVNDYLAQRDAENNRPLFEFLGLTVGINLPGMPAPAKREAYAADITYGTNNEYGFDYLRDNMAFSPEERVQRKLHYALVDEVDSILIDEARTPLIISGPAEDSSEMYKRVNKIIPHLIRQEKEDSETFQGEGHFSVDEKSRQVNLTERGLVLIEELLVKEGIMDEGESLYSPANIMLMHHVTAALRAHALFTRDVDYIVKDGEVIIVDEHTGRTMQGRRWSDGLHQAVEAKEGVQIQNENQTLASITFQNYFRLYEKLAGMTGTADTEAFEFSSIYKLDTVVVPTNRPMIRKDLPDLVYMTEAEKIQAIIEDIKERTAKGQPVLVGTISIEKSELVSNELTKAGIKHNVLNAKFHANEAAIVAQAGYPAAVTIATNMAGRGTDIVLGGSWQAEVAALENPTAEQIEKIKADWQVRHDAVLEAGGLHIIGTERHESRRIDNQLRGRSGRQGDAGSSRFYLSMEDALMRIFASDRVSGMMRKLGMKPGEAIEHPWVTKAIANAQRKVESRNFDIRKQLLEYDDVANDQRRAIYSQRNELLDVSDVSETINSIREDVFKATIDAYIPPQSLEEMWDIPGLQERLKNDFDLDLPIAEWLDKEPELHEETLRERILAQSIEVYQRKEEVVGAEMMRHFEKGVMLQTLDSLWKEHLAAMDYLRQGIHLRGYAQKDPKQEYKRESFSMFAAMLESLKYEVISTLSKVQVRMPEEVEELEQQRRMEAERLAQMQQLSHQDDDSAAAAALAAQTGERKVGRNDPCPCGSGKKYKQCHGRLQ
Chain of Sialic acid-binding Ig-like lectin 9 (Homo sapiens) (Q9Y336 whole entry): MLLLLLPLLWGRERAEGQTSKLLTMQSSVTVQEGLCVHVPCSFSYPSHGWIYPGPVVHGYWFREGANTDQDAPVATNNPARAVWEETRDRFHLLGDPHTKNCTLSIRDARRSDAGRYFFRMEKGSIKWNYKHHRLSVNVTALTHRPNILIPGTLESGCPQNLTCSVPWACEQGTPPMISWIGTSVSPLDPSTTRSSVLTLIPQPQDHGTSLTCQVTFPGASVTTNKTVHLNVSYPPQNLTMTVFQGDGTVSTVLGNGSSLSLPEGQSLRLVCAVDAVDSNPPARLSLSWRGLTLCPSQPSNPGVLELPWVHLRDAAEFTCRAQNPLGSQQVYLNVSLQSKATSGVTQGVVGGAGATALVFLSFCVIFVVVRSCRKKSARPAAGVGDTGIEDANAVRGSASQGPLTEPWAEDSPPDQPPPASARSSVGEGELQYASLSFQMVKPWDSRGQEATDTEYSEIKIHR
Chain of Chromo domain-containing protein 1 (Saccharomyces cerevisiae (strain ATCC 204508 / S288c) (Baker's yeast)) (P32657 whole entry, the tested form may be a part): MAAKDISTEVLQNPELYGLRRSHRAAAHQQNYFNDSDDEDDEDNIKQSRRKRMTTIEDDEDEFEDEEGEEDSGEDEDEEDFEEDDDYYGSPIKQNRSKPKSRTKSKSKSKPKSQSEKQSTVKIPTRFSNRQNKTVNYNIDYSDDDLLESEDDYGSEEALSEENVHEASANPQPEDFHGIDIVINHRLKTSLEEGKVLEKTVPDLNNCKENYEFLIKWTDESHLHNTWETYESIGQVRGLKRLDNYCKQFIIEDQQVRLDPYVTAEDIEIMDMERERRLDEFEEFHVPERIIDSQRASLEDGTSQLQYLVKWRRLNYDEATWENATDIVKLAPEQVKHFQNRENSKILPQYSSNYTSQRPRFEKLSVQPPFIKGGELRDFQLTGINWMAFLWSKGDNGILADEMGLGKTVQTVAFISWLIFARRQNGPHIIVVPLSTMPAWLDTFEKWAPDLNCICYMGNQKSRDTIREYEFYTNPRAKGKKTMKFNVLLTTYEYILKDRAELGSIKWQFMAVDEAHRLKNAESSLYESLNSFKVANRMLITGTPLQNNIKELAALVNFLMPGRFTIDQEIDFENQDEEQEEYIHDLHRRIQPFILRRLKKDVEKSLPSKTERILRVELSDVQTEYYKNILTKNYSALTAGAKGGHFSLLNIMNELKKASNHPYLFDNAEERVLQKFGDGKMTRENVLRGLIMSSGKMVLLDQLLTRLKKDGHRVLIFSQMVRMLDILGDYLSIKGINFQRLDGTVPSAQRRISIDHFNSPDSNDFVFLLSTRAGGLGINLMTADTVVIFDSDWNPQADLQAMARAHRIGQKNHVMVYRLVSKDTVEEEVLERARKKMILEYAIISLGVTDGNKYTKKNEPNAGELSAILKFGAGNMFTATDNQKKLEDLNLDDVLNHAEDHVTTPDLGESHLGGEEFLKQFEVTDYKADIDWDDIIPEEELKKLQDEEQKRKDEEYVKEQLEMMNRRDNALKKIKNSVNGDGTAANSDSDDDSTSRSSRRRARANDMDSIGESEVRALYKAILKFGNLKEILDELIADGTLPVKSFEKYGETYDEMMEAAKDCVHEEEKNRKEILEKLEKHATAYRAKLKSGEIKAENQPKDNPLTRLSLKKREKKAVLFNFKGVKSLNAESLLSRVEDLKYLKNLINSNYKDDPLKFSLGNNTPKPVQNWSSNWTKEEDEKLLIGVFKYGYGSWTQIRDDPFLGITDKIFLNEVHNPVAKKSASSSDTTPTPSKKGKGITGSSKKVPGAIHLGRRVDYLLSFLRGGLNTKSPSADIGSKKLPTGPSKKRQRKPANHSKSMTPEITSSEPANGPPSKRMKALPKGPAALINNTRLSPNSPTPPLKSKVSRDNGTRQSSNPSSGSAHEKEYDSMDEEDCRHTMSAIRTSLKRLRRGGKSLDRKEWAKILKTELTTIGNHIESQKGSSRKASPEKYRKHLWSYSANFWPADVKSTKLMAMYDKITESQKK

For the molecule `CC(C)CC(CNC(=O)NCc1cc[nH]n1)N1CCOCC1` (stereo not given), the Percent Effect was -1.69% in assay [1]; 17.9% in assay [2]; -27% in assay [3]; 7.04% in the assay on Trypanosoma cruzi; 0.82% in [4]; 17.8% in assay [5]. The Percent Effect in the assay listed under Homo sapiens came out at 11.6%; in assay [6] it was 4.31%; in assay [7] it was 20.5%; in assay [8], 25%.
Consider `CN(C)c1cc(CNC(=O)Nc2ccc(S(C)(=O)=O)nc2)ccn1`, for which the Percent Effect was -1.24% in [1]; 10.3% in assay [2]; -5.84% in assay [3]; 0.845% in the assay with Trypanosoma cruzi; 1.64% in assay [4]; 10.3% in assay [5]. The Percent Effect was -0.626% in the assay listed under Homo sapiens, 6.22% in [6], 25.3% in assay [7] and -2.59% in [8].
As to `NC(=O)c1cc(C2CCCN(CCc3ccccn3)C2)n[nH]1` (stereo not given), the Percent Effect in assay [1] was -0.145%; in assay [2], -12.8%; in assay [3], -3.53%; in the assay on Trypanosoma cruzi it was 3.29%; in [4], 4.1%; in assay [5] it was -3.67%. Further, the Percent Effect in the assay filed under Homo sapiens was 2.63%; in assay [6], 3.35%; in assay [7] it was -1.21%; in [8], -1.37%.
As for `Cc1ccccc1CC(=O)N(C)C1CCN(c2ccccn2)CC1`, the Percent Effect in [1] was -6.18%; in assay [2], 10.7%; in assay [3] it was 3.6%; in the assay on Trypanosoma cruzi, 5.22%; in assay [4], -1.33%; in [5], 15%. For the same molecule, the Percent Effect is 6.38% in the assay filed under Homo sapiens, 5.79% in assay [6], 12.8% in assay [7] and -17.5% in assay [8].
Take `Cc1nc(C2CCN(C(=O)CO)CC2)cc(N2CCOCC2)n1`: the Percent Effect was -2.95% in assay [1]; 8.11% in assay [2]; 8.92% in [3]; 8.05% with Trypanosoma cruzi; 22% in assay [4]; 8.22% in assay [5]. The Percent Effect in the assay listed under Homo sapiens was -12.6%; in assay [6] it was 6.92%; in assay [7], 17.1%; in assay [8] it was 0.691%.
Take `CC1CN(CC2CCCCC2)CCN1c1ccc2nncn2n1` (stereo not given): the Percent Effect was 3.17% in assay [1]; 15.4% in assay [2]; -7.37% in [3]; -4.6% in the assay on Trypanosoma cruzi; -0.82% in assay [4]; 16.1% in [5]. The Percent Effect was 58.1% in the assay listed under Homo sapiens, 5.26% in assay [6], 8.43% in assay [7] and 95.7% in assay [8].
Take `CCn1cc(S(=O)(=O)N(C)Cc2c(Br)cnn2CC)c(C)n1`: the Percent Effect is 8.78% in [1]; 12% in [2]; -0.969% in [3]; -3.55% in the assay with Trypanosoma cruzi; 3.54% in assay [4]; 16.6% in assay [5]. The Percent Effect in the assay listed under Homo sapiens is 20.6%; in assay [6], 3.17%; in [7], 7.5%; in assay [8], -17.9%.
Take `Cc1noc(C)c1C(=O)N1CC[C@H]2C[C@@H](c3nccs3)O[C@@H]2C1`: the Percent Effect is -6% in [1]; 6.49% in assay [2]; 1.62% in [3]; 5.55% in the assay on Trypanosoma cruzi; -10.5% in [4]; 14.2% in assay [5]. The Percent Effect in the assay filed under Homo sapiens was -13.4%; in assay [6], 7.89%; in assay [7], 12.8%; in assay [8] it was -3.15%.
Regarding `COc1cc(S(=O)(=O)N2CCCc3ccccc32)cc(C(=O)O)c1OC`, the Percent Effect was -5.67% in [1]; 0% in assay [2]; 10.6% in [3]; -0.201% in the assay on Trypanosoma cruzi; -3.99% in assay [4]; 7.38% in [5]. The Percent Effect in the assay listed under Homo sapiens is 9.13%; in [6], 0.526%; in assay [7] it was 7.69%; in assay [8], -5.31%.
With `COc1ccccc1OCC(=O)NS(=O)(=O)c1ccccc1Br`, the Percent Effect in assay [1] is -3.71%; in assay [2], 13%; in assay [3], 10.4%; with Trypanosoma cruzi, 5.78%; in assay [4], 5.12%; in assay [5] it was 3.51%. Besides, the Percent Effect is 4.3% in the assay filed under Homo sapiens, 0% in assay [6], 16.5% in [7] and -9.19% in assay [8].
Take `CCc1nc(C2CCCN2CCc2ccccn2)no1` (stereo not given): the Percent Effect in assay [1] was 0.816%; in assay [2], 20.5%; in assay [3], -18.3%; with Trypanosoma cruzi, 5.35%; in [4], 1.23%; in [5], 18.7%. Also, the Percent Effect in the assay filed under Homo sapiens was 23.6%; in assay [6], 10.1%; in [7] it was 20.5%; in assay [8] it was -7.66%.
With `O=C(C1CC=CC1)N1CCC2(CC1)CN(Cc1ccccn1)CCO2`, the Percent Effect in assay [1] is -2.34%; in [2] it was 1.3%; in [3], -0.373%; in the assay on Trypanosoma cruzi it was 2.63%; in [4], -4.86%; in assay [5], 5.74%. For the same molecule, the Percent Effect is -19% in the assay filed under Homo sapiens, 1.58% in [6], 5.13% in assay [7] and 3.73% in [8].
Turning to `Fc1cccc(CN2CCO[C@H]3[C@@H](OCc4ccccn4)CC[C@@H]32)c1`, the Percent Effect in [1] was -6.18%; in assay [2], 6.49%; in assay [3], -6.92%; in the assay on Trypanosoma cruzi, 7.3%; in [4] it was -3.24%; in assay [5] it was 8.91%. The Percent Effect in the assay filed under Homo sapiens is 4.17%; in assay [6], 2.63%; in assay [7], 15.4%; in assay [8] it was -0.559%.
Regarding `c1cnc(N2CCC3(CC2)CN(CC2CC2)c2ccccc23)nc1`, the Percent Effect in assay [1] was -2.71%; in [2], -9.09%; in [3], 0.418%; in the assay on Trypanosoma cruzi, 2.81%; in assay [4] it was -2.28%; in [5], -0.0858%. Also, the Percent Effect in the assay listed under Homo sapiens stood at 15%; in [6], 33.8%; in [7], 20%; in assay [8], 9.61%.
